Laboratory results taken from PubChem BioAssay AID729 (The Scripps Research Institute Molecular Screening Center, 2007).
Screen size: about 97,000 compounds; about 450 (0.46%) were called active. The full list was thinned out, with actives kept by preference. A number with no mark means an inactive call. Cut-off read from the data, not from the text of the source: active = activation above about 16%; inactive = the rest.

molecular target: Sphingosine 1-phosphate receptor 2 (Homo sapiens) (UniProt O95136); assay: S1P2 receptor agonists, primary screen, cell-based (AID 729); details: S1P2-expressing cell line, agonist reporter read-out; at 4.5 µM; active compounds read high;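 note: 0% = vehicle low control and 100% = maximal reference agonist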
Sequence (O95136 whole entry, looked up): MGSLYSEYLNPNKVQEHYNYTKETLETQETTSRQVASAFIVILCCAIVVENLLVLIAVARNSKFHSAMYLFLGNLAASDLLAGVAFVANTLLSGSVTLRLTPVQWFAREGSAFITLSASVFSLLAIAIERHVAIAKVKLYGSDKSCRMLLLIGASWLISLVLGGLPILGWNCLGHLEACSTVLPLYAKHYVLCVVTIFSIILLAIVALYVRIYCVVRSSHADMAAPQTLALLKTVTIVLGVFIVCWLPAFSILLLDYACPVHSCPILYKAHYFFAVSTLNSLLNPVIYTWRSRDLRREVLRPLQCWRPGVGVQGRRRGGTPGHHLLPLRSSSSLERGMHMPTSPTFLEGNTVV

Going from `Cc1ccc(-n2c(SCC(=O)Nc3ccc4c(c3)OCO4)nnc2-c2ccccn2)cc1` to `COc1ccc(-n2nnnc2SCC(=O)Nc2ccccc2)cc1`, the activation falls from -1.29% to -5.85%.

Going from `Cc1cccc(C)c1NC1=NC(=S)N(c2ccc(N(C)C)cc2)C1(C)C` to `CC(C)C(=O)Nc1nnc(Sc2ccc(N(C)C)cc2)s1`, the activation rises from -9.2% to -5.86%.

Compared with `Cc1cc(C(=O)OCC(=O)Nc2ccc(F)c(F)c2)c(C)o1`, `COc1ccc(NC(=O)COC(=O)Cn2c(C)nc3ccccc32)cc1OC` is lower in activation: -1.12% for the first, -6.15% for the second.

First: Cc1sc2nc(SCC(N)=O)n(C)c(=O)c2c1C
Second: Cc1nnc(SCC(=O)Nc2ncc3c(n2)CC(C)(C)CC3=O)s1
The activation of the first is lower: -6.32% for the first, -4.47% for the second.

First: CCOc1ccc(NC(=O)CN(C)CC(=O)Nc2cccc(Cl)c2C)cc1OCC
Second: O=C(Cc1ccc2c(c1)CCCC2)Nc1ccccc1Cl
The activation of the first is lower: -8.46% for the first, -3.38% for the second.

First: CS(=O)(=O)Nc1ccc(C(=O)N2CCCC2)cc1
Second: Cc1ccc(C(=O)N2CCCC2)c(F)c1F
The activation of the first is higher: -1.67% for the first, -3.27% for the second.

Going from `O=C(NC1CCCCC1)c1cc([N+](=O)[O-])ccc1N1CCOCC1` to `OC(C#CCN1CCOCC1)(c1ccccc1)C1CCCCC1` (stereo unspecified), the activation falls from -3.96% to -4.7%.

Going from `CC(C)c1nc(N2CCOCC2)c(C#N)c2c1COC(C)(C)C2` to `COc1ccc(CSc2nc(N3CCOCC3)c3c(c2C#N)CC(C)(C)OC3)cc1`, the activation falls from -3.4% to -4.98%.

Compared with `Cc1c(CCO)c(=O)[nH]n1C(=O)c1c(F)cccc1F`, `COCCOC(=O)C1=C(C)Nc2nc(C)nn2C1c1ccccc1` (stereo unspecified) is higher in activation: -3.16% for the first, 0.76% for the second.

Going from `CCn1c(SCC(=O)c2ccc3ccccc3c2)nnc1-c1cccs1` to `COc1ccc(Cc2nnc(SCC(=O)c3cccc([N+](=O)[O-])c3)n2C)cc1`, the activation rises from -3.98% to -3.41%.

Compared with `CCCc1nc2oc3c(OCC)ncnc3c2c2c1COC(C)(C)C2`, `CCCn1c(=NC(C)=O)c(C(=O)OCC)cc2c(=O)n3ccccc3nc21` is higher in activation: -0.19% for the first, 14.5% for the second.

Going from `O=C(Oc1ccc([N+](=O)[O-])cc1)c1ccc2ccccc2n1` to `COc1ccc(-c2cc(C(=O)n3cnc4ccccc43)c3ccccc3n2)cc1`, the activation rises from -2.37% to -1.61%.

Going from `CCOC(=O)c1cnc(SCC(=O)Nc2ccccc2C(=O)OC)nc1N` to `CCOC(=O)c1nc(Nc2ccc(C(=O)OC)cc2)c2ccccc2n1`, the activation falls from 1.96% to -2.78%.

Going from `Cc1nnc(SCCCn2c(N3CCCCC3)nc3c2c(=O)[nH]c(=O)n3C)s1` to `C=C(C)Cn1c(N2CCN(CC)CC2)nc2c1c(=O)[nH]c(=O)n2C`, the activation rises from -7% to -3.08%.

Going from `O=C(O)c1ccccc1-c1ccccc1C(=O)Nc1cccc2ccccc12` to `O=C(CCCCCn1c(=O)[nH]c2ccccc2c1=O)NCCc1c[nH]c2ccccc12`, the activation falls from -6.33% to -8.42%.

Compared with `CCOC(=O)c1cc(C#N)c(N2CCCCC2)nc1-c1ccccc1`, `COC(=O)c1ccccc1Oc1c(F)c(F)nc(N2CCOCC2)c1F` is lower in activation: -3.1% for the first, -3.44% for the second.

Compared with `COc1ccccc1N1CC(C(=O)Nc2ccc(S(=O)(=O)N3CCOCC3)cc2)CC1=O` (stereo unspecified), `Cc1ccc(S(=O)(=O)N2CCN(S(=O)(=O)N3CCOCC3)CC2)cc1` is lower in activation: -6.57% for the first, -6.81% for the second.

Going from `CN(C)CCNC(=O)Nc1cccc(Cl)c1Cl` to `COc1ccc(NC(=O)C(NC(C)=O)C(=O)NCc2ccccc2Cl)cc1` (stereo unspecified), the activation falls from -3.84% to -7.51%.

First: O=C(/C=C/c1ccc(Cl)cc1Cl)NCc1ccco1
Second: O=C(NCc1ccco1)C1CCCN(S(=O)(=O)c2ccccc2)C1 (stereo unspecified)
The activation of the first is higher: -1.23% for the first, -2.97% for the second.

First: O=C(COc1ccc2c(C(F)(F)F)cc(=O)oc2c1)Nc1ccc2c(c1)OCCO2
Second: CC1Cc2ccccc2N1CC(=O)Nc1ccc2c(c1)OC(F)(F)O2 (stereo unspecified)
The activation of the first is lower: -0.82% for the first, 2.93% for the second.

First: COc1ccc(CCNC(=O)CN(c2ccccc2)S(C)(=O)=O)cc1OC
Second: COc1ccc(N(CC(=O)N/N=C/c2cccs2)S(=O)(=O)c2ccc(OC)c(OC)c2)cc1
The activation of the first is higher: -5.51% for the first, -7.16% for the second.

First: CC(C)c1ccc(NC(=O)CCN2C(=O)c3ccc([N+](=O)[O-])cc3C2=O)cc1
Second: CCc1ccc(NC(=O)CN2C(=O)CSC2=O)cc1
The activation of the first is higher: -2.71% for the first, -3.93% for the second.

Going from `CCN(CC)CCCNC(=O)CCc1ccccc1` to `CC(C)(C)C(=O)Cn1c(NCCO)nc2ccccc21`, the activation rises from -2.5% to 0.17%.

Compared with `CCCCCOC(=O)C1=C(C)Nc2nnnn2C1c1ccc(OC)c(OC)c1OC` (stereo unspecified), `COc1cc(C(O)c2nc3ccccc3n2C)cc(OC)c1OC` (stereo unspecified) is lower in activation: -4.69% for the first, -6.52% for the second.

Compared with `O=c1oc2c(Cl)cc(Cl)cc2cc1-c1nnc(Nc2ccccc2F)s1`, `Nc1c(C(=O)NCc2ccccc2)sc2nc3c(cc12)C(=O)CCC3` is lower in activation: -0.35% for the first, -2.41% for the second.

Going from `Cn1c(=O)n(C)c2cc(/C=N/NC(=O)c3cccc(Br)c3)ccc21` to `COc1ccc(/C=N/Nc2nc3ccccc3o2)cc1OC`, the activation rises from -7.52% to 1.35%.

Going from `CCCCNC(=O)C1CCCN(S(=O)(=O)c2ccc(S(=O)(=O)NCC(C)C)cc2)C1` (stereo unspecified) to `CCNC(=O)NC(=O)C(C)OC(=O)c1cc(S(=O)(=O)N2CCCCCC2)ccc1OC` (stereo unspecified), the activation falls from -2.41% to -4.87%.

Compared with `COc1ccc(C2C(C(C)=O)=C(O)C(=O)N2Cc2cccnc2)cc1` (stereo unspecified), `COc1ccc(C2C(C(C)=O)=C(O)C(=O)N2c2nccs2)cc1` (stereo unspecified) is higher in activation: -3.66% for the first, -0.54% for the second.

Going from `CC(C)C(C)NC(=O)COc1ncnc2ccccc12` (stereo unspecified) to `COc1ccc(-c2nc3ccccc3n2CCC(C)C)cc1OC`, the activation falls from -3.57% to -4.13%.

First: O=C(CN1CCN(S(=O)(=O)c2ccc3ccccc3c2)CC1)NC(=O)NC1CCCCC1
Second: O=C(Nc1ccccc1Cl)N1CCN(c2ccc3nncn3n2)CC1
The activation of the first is lower: -7.63% for the first, -1.47% for the second.

First: Cn1cnc([N+](=O)[O-])c1Nc1ccccc1O
Second: O=C(O)c1cc2ccccc2c(=O)s1
The activation of the first is higher: -3.11% for the first, -6.32% for the second.

Compared with `Cc1ccc(-n2c(=O)c(C#N)cc3c(=O)n4ccccc4nc32)cc1C`, `Cc1nc(C)c(C(=O)N(c2ccc(C)c(C)c2)C(C(=O)NCc2ccco2)c2ccccc2)s1` (stereo unspecified) is lower in activation: 5.21% for the first, -5.57% for the second.

Compared with `CONC(=O)c1cc(OCC(F)(F)F)ccc1OCC(F)(F)F`, `COc1ccc(C(=O)Nc2ccc(F)cc2F)cc1` is lower in activation: -3.47% for the first, -5.08% for the second.

Compared with `CC1(C)CC(=O)C(C=NCCC2=CCCCC2)=C(O)C1`, `Cc1cc(N=CC2=C(O)CCCC2=O)no1` is higher in activation: -6.14% for the first, -0.19% for the second.

Going from `COc1ccc(C(=O)/C=C/Nc2ccccn2)cc1` to `CC(C)(C)c1ccc(OC2=CS(=O)(=O)c3ccccc32)cc1`, the activation falls from 1.74% to -6.02%.

First: O=C(Nc1ccccc1)c1ccc2nsnc2c1
Second: O=C(NCCc1ccccc1)c1ccc(NC2=NC3CS(=O)(=O)CC3S2)cc1 (stereo unspecified)
The activation of the first is lower: -2.63% for the first, 0.04% for the second.

Compared with `O=C(CN1CCSCC1)N/N=C/c1ccc(F)cc1F`, `O=C1CSC(c2cccc(F)c2)N1c1ccc(O)cc1` (stereo unspecified) is lower in activation: -0.59% for the first, -7.24% for the second.

First: Cc1ccc(-c2nnc(C)c(N3CC(C)OC(C)C3)n2)cc1 (stereo unspecified)
Second: Cc1ccc(-c2csc(SCC(=O)Nc3cc(C)on3)n2)cc1
The activation of the first is lower: -6.7% for the first, -3.51% for the second.

Going from `CC(C)C(NS(=O)(=O)c1cccs1)C(=O)Nc1nc(C(C)(C)C)cs1` (stereo unspecified) to `Cc1cc(C)c(S(=O)(=O)NCC2CCC(C(=O)NCc3ccc4c(c3)OCO4)CC2)c(C)c1` (stereo unspecified), the activation rises from -5.87% to -5.15%.

Going from `O=C1CCCc2c1nc(-c1cccc(Cl)c1)n2O` to `CCCc1nc2sc3c(c2c(=O)n1NC(=O)CCCl)CCCC3`, the activation rises from -8.02% to -7.02%.

Going from `O=C(O)[C@@H]1CCCN1c1ncnc2sc3c(c12)CCC3` to `Cc1ccc2oc(=O)c3cnn(CC(=O)N(Cc4ccco4)C4CCCCC4)c3c2c1`, the activation falls from -0.47% to -2.42%.

Compared with `COc1ccccc1/C=C/C1=NC(=C\N(C)C)/C(=O)O1`, `COc1ccccc1C(c1nnnn1C(C)(C)C)N1CCN(Cc2ccccc2)CC1` (stereo unspecified) is lower in activation: 3.03% for the first, -7.69% for the second.

Compared with `CC(CN1CCOCC1)c1ccccc1` (stereo unspecified), `CC1CN(S(=O)(=O)c2ccccc2)C(C)CN1S(=O)(=O)c1ccccc1` (stereo unspecified) is lower in activation: -0.64% for the first, -2.5% for the second.

Compared with `COc1ccc(N(CCC#N)S(=O)(=O)c2ccc(Cl)cc2)cc1`, `Nc1nc(Br)c2ccccc2c1-c1ccc(F)cc1` is higher in activation: -1.5% for the first, 4.89% for the second.

Work on `CCc1ccc2c(c1)C1(NN=C(c3ccccc3)S1)C(=O)N2` (stereo unspecified) yielded an activation of -1.92%.

`CC1(C)Cc2c(C#N)c(SCc3nc4ccccc4[nH]3)nc(N3CCOCC3)c2CO1` was tested, and the activation was 31% (active).
In the case of `C=C(C)Cn1c(N2CCCC2)nc2c1c(=O)[nH]c(=O)n2C`, the activation is reported as 19.6% (active).
For `COc1cc(C2C(C(=O)OCCC#N)=C(C)NC3=C2S(=O)(=O)c2ccccc23)cc(OC)c1OC` (stereo unspecified), the activation was 26.2% (active).
`CCn1c(=N)c(S(=O)(=O)c2ccc(F)cc2)cc2c(=O)n3ccccc3nc21` was tested, and the activation was 34.3% (active).
For `O=C1CCCC(O)=C1C=NCCc1ccccc1`, the activation was 84.1% (active).
For `OCCNc1nc2ccccc2n1-c1ncnc2sc3c(c12)CCC3`, the activation was 17.8% (active).
With `CCC(C)n1c(-c2cc(OC)c(OC)c(OC)c2)nc2nc3ccccc3nc21` (stereo unspecified) the activation was 16.8% (active).
